15 compounds from PubChem BioAssay (EPA / NIEHS) can be followed below.

The source made the active and inactive calls. Rule for the calls: active = hit-call score of the fitted dose curve at least 0.9, where 1 is the maximum; inactive = score below 0.9.

System in one experiment: not listed separately
In words: CCTE_Padilla_ZF_Score.General: CCTE's 144 Hour Post-fertilization zebrafish Assay Score for General Malformation, Padilla Lab (AID 2284411). An outline of the steps:
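Wild-type zebrafish embryos were plated singly at 6-8 hpf in 10% Hanks' and exposed in sealed wells at 26C until rinsed on 5 dpf. At 6 dpf two blinded assessors scored mortality, hatching and malformations by stereomicroscopy; gain-of-signal versus DMSO.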
As to `O=C1CCCCCCCCCCCCCCO1`, the call was inactive.
In the case of `O=[N+]([O-])c1cc(C(F)(F)F)ccc1Cl`, the compound was called inactive.
Same read-out and setting: under `CC(C)c1ccc(C(C)C)cc1` stands “inactive”.
The same measure, in the same setting: under `CCCCCCCCCC=O` stands “inactive”; under `CCn1c2ccccc2c2cc(N)ccc21`, “inactive”; under `CCCCC(CC)COCCC#N` (stereo unspecified), “inactive”.
For `CCCCCCCCC=O`, the compound was called inactive.
On the same count and under the same terms, the value for `O=C(O)c1cn(C2CC2)c2cc(N3CCNCC3)c(F)cc2c1=O` was “inactive”.

The next experiment deals with TTR (gene 7276). In words: CCTE_GLTED_hTTR_0.125uM: CCTE's human Transthyretin (hTTR) Inhibition Assay, with 0.125uM TTR, Great Lakes Toxicology and Ecology Division (GLTED) Lab (AID 2284431).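 Note: hits lower the fluorescence signal relative to DMSO baseline.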 A digest of the protocol:
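Cell-free displacement of the fluorescent probe ANSA from human TTR (0.125uM) after 2 h incubation with test chemical. Fluorescence read at 380 nm excitation/475 nm emission; loss of signal fitted relative to DMSO baseline.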
As to `CCCCCCCCCCCCCOS(=O)(=O)O`, the half-maximal activity concentration (AC50) is 1.6 µM (active).
On the same count and under the same terms, the value for `CCCCCCCCCCCCCC(=O)O` was 1.93 µM (active).
Take `O=C(Oc1ccccc1)c1ccc(O)cc1`: the AC50 is 0.326 µM (active).
On to `CC(C)=CCCC(C)=CCCC(C)=CCO`, for which the AC50 is 19.9 µM (active).
On the same count and under the same terms, the value for `CSc1nc(NC2CC2)nc(NC(C)(C)C)n1` was 10.8 µM (active); that for `CCCCCCCCCC=O` was 9.95 µM (active).
Turning to `O=Nc1ccc(Nc2ccccc2)cc1`, the AC50 was 7.46 µM (active).
Turning to `O=c1cc(-c2ccccc2)oc2cc(O)cc(O)c12`, the AC50 is 0.06 µM (active).
